From PubChem BioAssay (NCI)
The panel holds about 79,000 compounds, 15% with a hit somewhere; the sample as a whole holds those more often. Unmarked numbers belong to inactive results. Activity calls are given as the source filed them. Rule as the data show it: active = growth inhibition above about 70%; inactive = the rest.

Key:
[1] = NCI Yeast Anticancer Drug Screen. Data for the rad50 strain (AID 155);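 also: 0% = growth of vehicle-only cultures of the same strain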; details: S. cerevisiae rad50 strain growth inhibition; at 50.0 µM; stronger effect = higher value
Outline: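 A DNA repair-deficient yeast mutant serves as the test organism; compound-induced growth inhibition is calculated against vehicle-treated cells.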

[2] = NCI Yeast Anticancer Drug Screen. Data for the mec2-1 strain (AID 157); details: S. cerevisiae mec2-1 strain, at 50.0 µM, stronger effect = higher value
Outline: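 mec2-1 yeast strain, carrying an alteration in DNA damage repair or cell cycle control, was exposed to compounds; growth inhibition was measured relative to vehicle-treated controls.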

[3] = NCI Yeast Anticancer Drug Screen. Data for the sgs1 mgt1 strain (AID 161);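 also: 0% = growth of cultures given vehicle only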; details: S. cerevisiae sgs1 mgt1 strain, at 50.0 µM, stronger effect = higher value
Outline: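 Growth of a repair-deficient yeast mutant was monitored after compound treatment and expressed as inhibition relative to vehicle-treated cultures.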

[4] = NCI Yeast Anticancer Drug Screen. Data for the cln2 rad14 strain (AID 165);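 also: 0% = growth equal to vehicle treated cultures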; details: S. cerevisiae cln2 rad14 strain, at 50.0 µM, stronger effect = higher value
Outline: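 Yeast carrying cln2 and rad14 alterations (cell cycle control and DNA damage repair) were exposed to compounds. Growth inhibition was measured against vehicle-treated controls.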

[5] = NCI Yeast Anticancer Drug Screen. Data for the bub3 strain (AID 167); details: S. cerevisiae bub3 mutant strain, at 50.0 µM, stronger effect = higher value
Outline: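 Inhibition values come from growth of compound-treated mutant yeast normalised to vehicle-treated controls.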

[6] = NCI Yeast Anticancer Drug Screen. Data for the mlh1 rad18 strain (AID 175); details: S. cerevisiae mlh1 rad18 strain growth inhibition; at 50.0 µM; stronger effect = higher value
Outline: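 Growth inhibition of the yeast strain was measured after compound exposure and expressed relative to vehicle-treated controls. The strain carries defined defects in DNA damage repair.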

SMILES | growth inhibition [1] | growth inhibition [2] | growth inhibition [3] | growth inhibition [4] | growth inhibition [5] | growth inhibition [6]
COc1ccc2c(c1)C1(C)CCCC(C)(CO)C1CC2 (stereo not given) | 37% | -0.3% | 20.2% | 3.95% | 1.4% | -10.8%
O=[N+]([O-])c1ccc(/C(=C/c2ccc(Cl)cc2Cl)S(=O)(=O)C(Cl)Cl)o1 | 98.3% (active) | 98.8% (active) | 99.1% (active) | 99.1% (active) | 98.2% (active) | 98% (active)
COc1ccc2c(=O)c(Cc3c[nH]c4ccccc34)coc2c1 | 27.6% | 12% | 29% | -35.6% | 9.85% | 19.2%
CCCC1=C(CC)C(C(=O)Nc2c(C)cccc2C)=NC(S)N1 (stereo not given) | -11.8% | -15.6% | 0.65% | 14.5% | 1.15% | -19.1%
COc1ccccc1/C=C/C(=O)N1CCC2(CC1)C(=O)N(C)CN2c1ccccc1 | -16% | 8.45% | -17.3% | -15.1% | -0.35% | -2.4%
Cc1cc(S(=O)(=O)Nc2n[nH]c(-c3ccc(Cl)cc3)n2)c(SSc2cc(Cl)c(C)cc2S(=O)(=O)Nc2n[nH]c(-c3ccc(Cl)cc3)n2)cc1Cl | 34.5% | 15.2% | 27.8% | 34.7% | 30.6% | 32.2%
CC(=O)ON=C(C1CC1)C1CC1 | -6% | 3.5% | -6.4% | 4.3% | -13% | -3.3%
CC(=O)OC12C3C4C1C1C2C3C41OC(C)=O (stereo not given) | -4.95% | 11.8% | -24.1% | 0.9% | -16.4% | -7.5%
Clc1nc(Cl)c2ncn(C3CCCO3)c2n1 (stereo not given) | -23.1% | -10% | 14.7% | -40% | 44% | 4.95%
O=C(Nc1cccc2ccccc12)c1ccco1 | 14.8% | 16.5% | 8.6% | 3.8% | 1.65% | 7.9%
C[Si](C)(OCCS(=O)(=O)O)C1S(=O)(=O)OCCOS1(=O)=O | -18.7% | -21.4% | -12.9% | 8.6% | -16.8% | -18.4%
CCC1NC(N=Nc2ccc([N+](=O)[O-])cc2)(P(=O)(OC(C)C)OC(C)C)OC1=O (stereo not given) | 44.5% | -43.5% | 16.1% | -15.8% | 17.5% | 10.8%
COC(=O)c1cc(C)c(C(=O)O)c(C)c1 | 13% | 22.5% | 26.6% | 16.3% | 3.9% | 14.9%
CCOC(=O)c1ccc(Cl)cc1 | -14% | -16.8% | -25.1% | -23.8% | -30.8% | -25.1%
O=C(O)/C(=C\c1ccccc1[N+](=O)[O-])c1ccc(Cl)cc1 | -0.2% | -14.1% | -2.3% | -46.8% | -8.95% | -1.8%
CCC(COC(=O)CC[C@@H](NC(=O)C(C)NC(=O)C(C)OC1C(O)C(CO)OC(OCc2ccccc2)C1NC(C)=O)C(N)=O)NC1c2ccccc2Nc2cccc([N+](=O)[O-])c21 (stereo not given in full) | 5.65% | -9.7% | -13.8% | 6.4% | -17.9% | -10.7%
Cc1ccc(C2(C(=O)O)CC2)cc1 | -3.2% | -25.7% | 12.3% | 21.4% | -13.8% | 5.15%
CCC/C=N/Nc1ccc([N+](=O)[O-])cc1[N+](=O)[O-] | -11.3% | -9.95% | 0.3% | -12.5% | 0.9% | -16.1%
COc1ccc([N+](=O)[O-])cc1NC(=O)c1ccc(Cl)cc1 | 12% | 29.7% | 35.6% | 16.9% | 28% | 34.8%
CC(=O)OC12CC(C)C3(O)C4C=C(C)C(=O)[C@@]4(O)CC(CO)=C[C@H]3C1C2(C)C (stereo not given in full) | -4.3% | -6.15% | 9.95% | 5.35% | 6.8% | 2.05%
